In the library only some 6.5% were active in any assay of this set; here they are far more common.
HCMV inh: human cytomegalovirus inhibition. HFF cells, HCMV-luciferase reporter, 72 h; active compounds read low. activity change, negative = inhibition, % at 57.5 µM. 410,000 compounds, 4.5% hits. AID 1259415; in the data active means activity change below about -60%; inconclusive means no clear call, values can overlap the other calls; inactive means above about -39%
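Two-dose cell screen: HFF monolayers treated with compounds and infected with luciferase-expressing HCMV at 1 PFU/cell, 72 h at 37C, then lysed for luciferase measurement.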
Marburg entry inh: Marburg virus entry inhibition. Marburg virus pseudotyped entry inhibition, cell reporter. Potency, µM (series often up to 37.8 µM), inactives show at the highest dose activity change, negative = inhibition, usual class: inhibitors. AID 540276. 300,000 compounds, 1.8% hits; calls by dose curve; tested in HEK293 cells; further: potency means the concentration at half of the fitted maximal effect
LASV entry inh: Lassa virus entry inhibition | 300,000 compounds, 1.2% hits | Lassa virus pseudotype entry inhibition, cell reporter | Potency, µM (doses to about 37.9 µM), without a hit: at the highest dose activity change, negative = inhibition, actives largely listed as inhibitors; calls by dose curve; tested in HEK293 cells; further: potency means the concentration at half of the fitted maximal effect; nearly all actives have a fitted effect of over 50% in size
FMDV inh: blocks foot and mouth disease virus | FMDV antiviral cell-based qHTS | Potency, µM (series often up to 57.9 µM), inactives show at the top dose activity change, negative = inhibition, actives largely listed as inhibitors | 410,000 compounds, 1.2% hits | AID 1159524; calls by dose curve; tested in HEK293T cells; further: read-out not given here; potency means the concentration at half of the fitted maximal effect; nearly all actives have a fitted effect of over 45% in size
Vaccinia Venus: vaccinia inhibition (Venus reporter); Vaccinia virus Venus reporter expression, fluorescence; Potency, µM (titrated, usually from 36.5 µM), without a hit: at the highest dose activity change, negative = inhibition, actives largely listed as inhibitors; 330,000 compounds, 0.46% hits; AID 720580; calls by dose curve; tested in A549 cells; further: potency means the concentration at half of the fitted maximal effect; nearly all actives have a fitted effect of over 30% in size
Vaccinia mCherry: inhibitors of vaccinia virus infection (mCherry reporter signal); Potency, µM (series often up to 36.5 µM), inactives show at the top dose activity change, negative = inhibition, most hits filed as inhibitors; Vaccinia virus mCherry reporter infection, fluorescence; 310,000 compounds, 0.63% hits; calls by dose curve; tested in A549 cells; further: potency means the concentration at half of the fitted maximal effect; nearly all actives have a fitted effect of over 35% in size
* = called active by the depositor; i = inactive; ? = inconclusive; nt = no result given; [ ] = dose if it differs, or a comment. On the % scale 0 is the no-effect control and ±100 the full control effect.

SMILES | HCMV inh | Marburg entry inh | LASV entry inh | FMDV inh | Vaccinia Venus | Vaccinia mCherry
O=C(Nc1ccc(S(=O)(=O)N2CCCCC2)cc1)c1ccc(CN2CCOCC2)cc1 | nt | 8.2µM* | ? | nt | ? | -29%
Cc1cc(-c2ccccc2)nc(N2CCN(c3ccccn3)CC2)n1 | -2 | 9.2µM* | 4.6µM* | nt | 29% | -6%
COc1ccc(CNC(=S)Nc2ccc(OC)cc2)cc1 | 20 | 0% | -16% | 39% | -11% | -10%
COc1ccc2c(c1)CCc1cnc(-n3ncc(C(=O)NCc4cc(C)no4)c3C3CC3)nc1-2 | nt | nt | nt | 14% | -18% | ?
CCOC(=O)N/N=C\c1ccc([N+](=O)[O-])o1 | ? | -3% | -12% | nt | ? | -29%
Cc1ccc(Cn2ncc3c(N4CCOCC4)ncnc32)cc1 | -9 | -19% | 4% | ? | nt | nt
CCOC(=O)c1sc(NC(=O)c2ccc(CC)s2)nc1C | 54 | ? | ? | 51% | nt | nt
CCCCN(C)c1c(C)nc2ccc(C(=O)Nc3cc(-c4ccccc4)ccc3OC)cn12 | 30 | nt | nt | -8% | -11% | 13%
O=C(Cc1cccc2ccccc12)NCC(=O)N1CCN(CC(=O)Nc2ccc(F)cc2)CC1 | 45 | nt | nt | ? | -20% | -5%
COC(=O)C(/C=C/C(C)Cc1cc(Br)cc(OCc2ccccc2)c1OC)OCc1ccccc1 (centres undefined) | nt | -15%[14.2 µM] | nt | nt | nt | nt
CCOC(=O)N1CCN(Cc2nc3cc(NC(=O)c4ccc(F)cc4)ccc3n2C(C)C)CC1 | -85* | ? | -25%[46.1 µM] | ? | -18%[7.34 µM] | -26%[7.34 µM]
Nc1nc(-c2ccc(NC(=O)c3ccco3)cc2)cs1 | 15 | 5µM* | ? | -60% | ? | ?
Cc1cc2nc(CCN(C(=S)NCC(C)C)C3CCCC3)[nH]c2cc1C | -85* | ? | ? | nt | ? | ?
O=C(NCc1ccccn1)C1CCN(S(=O)(=O)c2cc(Cl)ccc2Cl)CC1 | -62* | 16% | -21% | -11% | -7% | -18%
CC(C)(C)c1nnc(N/N=C/c2ccccc2)n(N)c1=O | -8 | ? | -4% | -25% | -18% | -6%
C[N+](C)(CCOc1ccccc1)Cc1ccccc1 (tested in a mixture with another compound) | 8 | -1% | -4% | -7% | -4% | i
CCOC(=O)N1CCN(C(=O)CN(Cc2ccc(Cl)cc2)S(=O)(=O)c2ccc(C)cc2)CC1 | -38 | -23% | 8.2µM* | ? | nt | nt
CCOC(=O)[C@]12CCC=C1N(Cc1ccco1)C(=O)[C@H](CC(=O)N1CCOCC1)C2 | 40 | nt | nt | -6% | 3% | 12%
COc1ccc(-c2cn[nH]c2-c2ccc(OCc3ccc(F)cc3)cc2O)cc1OC | ? | ? | ? | 25µM* | -27% | -22%
CCOC(=O)Cc1csc(NC(=O)c2ccc(S(=O)(=O)N3CCOCC3)cc2)n1 | 11 | ? | -3% | -20% | -11% | -4%
Cc1cc(N2CCCCC2C)nc(-c2ccccc2O)n1 (centres undefined) | -32 | 0% | ? | -1% | -5% | -13%
Cc1ccc(-c2nnc3ccccc3c2C(=O)Nc2cccc(Cl)c2)cc1 | 0 | nt | ? | 38% | -4% | -8%
COc1cc(/C=C/c2ccc3cccc(OC)c3n2)c(O)c([N+](=O)[O-])c1 | -37 | nt | nt | -23% | nt | nt
O=S(=O)(N1CC[C@@]23C1=CC=C[C@@H]2N(S(=O)(=O)C(F)(F)F)c1ccccc13)C(F)(F)F | 35 | nt | nt | nt | nt | nt
C(=N\Nc1nc2ccccc2s1)/c1ccc2c(c1)OCO2 | 87 | ? | ? | -14% | 4% | -11%
SMILES | HCMV inh | Marburg entry inh | LASV entry inh | FMDV inh | Vaccinia Venus | Vaccinia mCherry
S=C(NCc1ccco1)N/N=C/c1cccnc1 | -68* | nt | nt | -6% | nt | nt
N#Cc1c(-n2ncnc2-c2ccccc2C(F)(F)F)sc2c1CCCCC2 | -69* | nt | ? | 0.35µM* | 8% | -5%
O=C(CSCc1ccc(F)cc1)N1CCOCC1 | 39 | 4% | 12% | 49% | nt | nt
Cc1ccc(NC(=O)CN2C(=O)c3ccccc3S2(=O)=O)c(C)c1 | 3 | 1%[46.1 µM] | -20%[46.1 µM] | 13% | 2% | -10%
CCOC(=O)c1c(C)nc2sc(C(=O)Nc3ccc(C(C)=O)cc3)c(N)c2c1-c1ccc(OC)cc1 | 6 | 2.8µM* | ? | ? | ? | nt
COc1ccc2cc(C(=O)N/N=C/c3sc4ccccc4c3O)ccc2c1 | -98* | ? | ? | ? | -18% | -28%
COC(=O)[C@]12CCCCC=C1N(Cc1ccc3c(c1)OCO3)C(=O)[C@H](CC(=O)NCc1cccc3ccccc13)C2 | -61* | nt | nt | -11% | ? | ?
CC(CN1CCOCC1)OC(=O)c1cccs1 (centres undefined) | 39 | -1% | 21% | -3% | -4% | nt
O=S(=O)(Cc1nnnn1-c1ccc(Br)cc1)c1ccccc1 | -27 | nt | nt | -12% | -7% | i
COc1ccc(-c2c(C(C)=O)c(C)nc3sc4c(=N)n(N)cnc4c23)cc1 | ? | -16% | ? | -4% | 13µM* | 7.1µM*
CC1(C(=O)NS(=O)(=O)C2CC2)CCCN(C(=O)c2cccs2)C1 (centres undefined) | -61* | nt | nt | 4% | 11% | 37%
O=C(Cc1cccc(NC(=O)C2CCN(C(=O)C3CCC3)CC2)c1)Nc1cccc(C(=O)N2CCOCC2)c1 | -8 | nt | nt | -17% | -1% | -18%
Fc1cccc(COc2ccc(Nc3ncnc4sc(-c5cccs5)cc34)cc2Cl)c1 | nt | nt | 16µM* | nt | nt | nt
CCN(CC)S(=O)(=O)c1ccc(S(=O)(=O)N2CCC(C(=O)NC3CCN(Cc4ccccc4)CC3)CC2)cc1 | nt | ? | nt | -5% | -5% | 7%
CCc1c(-c2cccc(OC)c2)ncn1Cc1cccc(-c2ccccc2)c1 | ? | nt | nt | 32µM* | ? | -18%
COC(=O)[C@H](CC(C)C)NS(=O)(=O)N(Cc1ccccc1)[C@@H](CC(C)C)C(=O)OC | 25 | nt | nt | -18% | -30% | ?
C[C@H]1CN([C@@H](C)CO)C(=O)c2cccc(NC(=O)C3CC3)c2O[C@H]1CN(C)Cc1ccc(C(F)(F)F)cc1 | -88* | nt | nt | 22% | -11% | -14%
Cc1ccc(CN2CCOc3ccc(CN4CCN(CCO)CC4)cc3C2)s1 | nt | nt | nt | -5% | -3% | -1%
CS(=O)(=O)Nc1ccc2c(c1)[C@H]1C[C@H](CC(=O)NCc3cccc(F)c3)O[C@@H](CO)[C@H]1O2 | 14 | nt | nt | -4% | -10% | -6%
COc1ccc(C(=O)N/N=C/c2sc3ccccc3c2O)cc1 | nt | ? | ? | 34% | ? | ?
CN(C)c1ccc(/C=C(\Cl)c2nc3ccccc3s2)cc1 | nt | ? | ? | 10µM* | -14% | i
CCOc1ccccc1NC(=O)CN1C(=O)CC(c2ccco2)Sc2ccccc21 (centres undefined) | -87* | ? | nt | -19% | -22% | -23%

Bioassay records deposited in PubChem BioAssay by National Center for Advancing Translational Sciences (NCATS).
